# Assay results as given in PubChem BioAssay (NCATS).
# Records with an inconclusive call do not appear. The source made the active and inactive calls. Unless noted, calls come from the whole dose curve; as a rule, active = well fitted cell-killing curve with a large enough effect; inconclusive = small, poorly fitted or top-dose-only effect, or effect the other way; inactive = no such curve, though single readings can be large or run the other way.
# Assays:
# [1] = Quantitative High-Throughput drug screen in 47 multiple myeloma cell lines against the NCATS MIPE library collection: VP6_DJ cell viability assay (AID 1919867); note: nearly all actives have a fitted effect of over 40% in size
# Method in brief: (§1)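 ATP-based CellTiter-Glo luminescence after 48 h drug exposure (37 °C, 5% CO2) of 500 myeloma cells per well. DMSO-only wells set 100% viability, media-only wells 0%; MIPE 4.0 library added by pin tool.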
# [2] = Quantitative High-Throughput drug screen in 47 multiple myeloma cell lines against the NCATS MIPE library collection: OPM2_DSMZ cell viability assay (AID 1919872); note: nearly all actives have a fitted effect of over 30% in size
# Method in brief: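 Luminescent ATP measurement with CellTiter-Glo gives viability, scaled between DMSO-only wells (100%) and media-only wells (0%). Cells, 500 per well, faced library compounds for 48 hours at 37C.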
# [3] = Quantitative High-Throughput drug screen in 47 multiple myeloma cell lines against the NCATS MIPE library collection: KMS11_JCRBsus cell viability assay (AID 1919873); note: nearly all actives have a fitted effect of over 50% in size
# Method in brief: as §1
# [4] = Quantitative High-Throughput drug screen in 47 multiple myeloma cell lines against the NCATS MIPE library collection: KMS28BM_JCRB cell viability assay (AID 1919874); note: nearly all actives have a fitted effect of over 35% in size
# Method in brief: as §1
# [5] = qHTS drug screen for cell cycle checkpoint inhibitors in PARPi-resistant BRCA-mutant ovarian cancer cell lines. (AID 1963452; calls by dose curve); conditions: PEO1/OlaR viability, CellTiter-Glo luminescence, 96 h; for Z-AUC: stronger effect = lower value
# Method in brief: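 PEO1, PEO4 and PEO1/OlaR ovarian cancer cells, 600 per well, exposed 96 h at 37C to a dilution series. Viability read by CellTiter-Glo luminescence, normalized to DMSO and empty wells; activity summarized as Z-AUC.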
# [6] = Quantitative High-Throughput drug screen in 47 multiple myeloma cell lines against the NCATS MIPE library collection: RPMI8226_ATCC cell viability assay (AID 1919871); note: nearly all actives have a fitted effect of over 30% in size
# Method in brief: as §1
# [7] = Quantitative High-Throughput drug screen in 47 multiple myeloma cell lines against the NCATS MIPE library collection: PCM6_Riken cell viability assay (AID 1919870); note: nearly all actives have a fitted effect of over 30% in size
# Method in brief: as §1
# [8] = Quantitative High-Throughput drug screen in 47 multiple myeloma cell lines against the NCATS MIPE library collection: UTMC2_PLB cell viability assay (AID 1919868); note: nearly all actives have a fitted effect of over 55% in size
# Method in brief: as §1
# [9] = Quantitative High-Throughput drug screen in 47 multiple myeloma cell lines against the NCATS MIPE library collection: PE2_PLB cell viability assay (AID 1919869); note: nearly all actives have a fitted effect of over 35% in size
# Method in brief: as §1
# [10] = measured here: PEO1 parental Z-AUC
# Potency is the fitted concentration of half-maximal effect.
Compound,Potency [1],Potency [2],Potency [3],Potency [4],Z-AUC [5],"Z-AUC [5, 10]",Z-AUC ([5]; measured here: PEO4 Z-AUC),Potency [6],Potency [7],Potency [8],Potency [9],Potency [5]
O=C(C1CCCCC1)N1CC(=O)N2CCc3ccccc3C2C1 (configuration not stated),inactive,inactive,inactive,inactive,1.17 (inactive),0.752,1.07,–,–,–,–,–
Clc1ccccc1C(c1ccccc1)(c1ccccc1)n1ccnc1,14.8 µM (active),–,–,–,-0.839 (inactive),-1.06,-0.849,14.8 µM (active),–,–,–,–
CN(C)C(=N)N=C(N)N,inactive,inactive,inactive,inactive,–,–,–,inactive,–,–,–,–
CC(C)C(=O)Nc1ccc([N+](=O)[O-])c(C(F)(F)F)c1,3.32 µM (active),inactive,–,inactive,-1.15 (inactive),-0.423,0.418,inactive,3.32 µM (active),–,–,–
CC1COc2c(N3CCN(C)CC3)c(F)cc3c(=O)c(C(=O)O)cn1c23 (configuration not stated),inactive,inactive,–,inactive,-0.369 (inactive),0.841,-0.196,inactive,–,–,–,–
NCCc1cnc[nH]1,–,–,inactive,inactive,0.48 (inactive),0.383,0.867,–,inactive,inactive,inactive,–
Cc1cn([C@H]2C=C[C@@H](CO)O2)c(=O)[nH]c1=O,inactive,inactive,–,–,–,–,–,inactive,–,–,–,–
O=C(c1ccc(F)cc1)C1CCN(CCn2c(=O)[nH]c3ccccc3c2=O)CC1,–,inactive,–,–,–,–,–,5.26 µM (active),–,inactive,–,–
CCCCc1oc2ccccc2c1C(=O)c1cc(I)c(OCCN(CC)CC)c(I)c1,14.8 µM (active),–,–,20.9 µM (active),-0.673 (inactive),-0.649,-0.00161,18.7 µM (active),20.9 µM (active),–,–,–
C[C@](N)(Cc1ccc(O)c(O)c1)C(=O)O,–,7.43 µM (active),7.43 µM (active),inactive,0.359 (inactive),1.39,1.22,–,inactive,inactive,–,–
CCc1cccc2c3c([nH]c12)C(CC)(CC(=O)O)OCC3 (configuration not stated),–,inactive,inactive,inactive,0.208 (inactive),0.962,0.882,inactive,inactive,inactive,–,–
COC(=O)Nc1nc2ccc(C(=O)c3cccs3)cc2[nH]1,–,0.0118 µM (active),–,inactive,–,-1.94,-1.92,0.526 µM (active),–,0.0209 µM (active),0.0235 µM (active),0.0692 µM (active)
Clc1ccc(C(c2ccccc2Cl)C(Cl)Cl)cc1 (configuration not stated),6.62 µM (active),–,18.7 µM (active),16.6 µM (active),-0.334 (inactive),0.14,0.236,23.5 µM (active),18.7 µM (active),–,–,–
N[C@@H](Cc1c[nH]c2ccc(O)cc12)C(=O)O,16.6 µM (active),inactive,inactive,inactive,-0.189 (inactive),-0.312,-0.162,1.05 µM (active),–,–,–,–
O=C(c1ccc(OCCN2CCCCC2)cc1)c1c(-c2ccc(O)cc2)sc2cc(O)ccc12,16.6 µM (active),–,16.6 µM (active),23.5 µM (active),0.6 (inactive),0.409,0.0416,14.8 µM (active),18.7 µM (active),–,–,–
COc1ccc(C2CNC(=O)C2)cc1OC1CCCC1 (configuration not stated),14.8 µM (active),inactive,inactive,inactive,-0.000894 (inactive),0.813,0.981,inactive,–,–,–,–

Compound,Potency [1],Potency [2],Potency [3],Potency [4],Z-AUC [5],"Z-AUC [5, 10]",Z-AUC ([5]; measured here: PEO4 Z-AUC),Potency [6],Potency [7],Potency [8],Potency [9],Potency [5]
Cn1cnc2c1c(=O)[nH]c(=O)n2C,–,20.9 µM (active),9.35 µM (active),14.8 µM (active),-0.393 (inactive),-0.653,-0.709,20.9 µM (active),16.6 µM (active),14.8 µM (active),–,–
COc1ccccc1OCC(O)CN1CCN(CC(=O)Nc2c(C)cccc2C)CC1 (configuration not stated),inactive,inactive,inactive,inactive,-0.161 (inactive),0.571,0.54,–,–,–,–,–
CC(C(=O)O)c1cccc(C(=O)c2ccccc2)c1 (configuration not stated),14.8 µM (active),inactive,inactive,inactive,0.0263 (inactive),0.275,0.507,inactive,16.6 µM (active),–,–,–
CC(C)NCC(O)c1ccc(O)c(O)c1 (configuration not stated),0.0332 µM (active),inactive,16.6 µM (active),7.43 µM (active),1.31 (inactive),0.911,0.816,–,1.18 µM (active),–,–,–
O=C1N(c2ccccc2)c2ccccc2C1(Cc1ccncc1)Cc1ccncc1,20.9 µM (active),inactive,inactive,–,-0.0273 (inactive),0.843,0.797,inactive,–,–,–,–
COc1ccc2c(c1)c(CC(=O)O)c(C)n2C(=O)c1ccc(Cl)cc1,20.9 µM (active),inactive,inactive,inactive,0.8 (inactive),0.391,0.536,inactive,–,–,–,–
CN1C2CCC1CC(OC(=O)C(CO)c1ccccc1)C2 (configuration not stated),–,inactive,inactive,inactive,0.435 (inactive),0.73,-0.0914,inactive,inactive,inactive,–,–
O=c1c(-c2ccc(O)cc2)coc2cc(O)cc(O)c12,5.9 µM (active),inactive,–,inactive,0.848 (inactive),0.793,-0.435,20.9 µM (active),7.43 µM (active),–,–,–
NCCCCCC(=O)O,–,inactive,inactive,inactive,1.55 (inactive),1.11,1.26,inactive,inactive,inactive,inactive,–
CC[N+](CC)(CC)CCOc1cccc(OCC[N+](CC)(CC)CC)c1OCC[N+](CC)(CC)CC,–,0.118 µM (active),–,–,0.722 (inactive),0.846,0.666,inactive,inactive,inactive,inactive,–
COc1ccc2[nH]cc(CCNC(C)=O)c2c1,inactive,–,inactive,–,1.13 (inactive),1.56,1.13,inactive,–,–,–,–
CC12CC3CC(C)(C1)CC(N)(C3)C2,18.7 µM (active),inactive,–,2.64 µM (active),1.05 (inactive),0.978,0.935,–,20.9 µM (active),–,–,–
Cn1ccc2cc3c(cc21)CCN3C(=O)Nc1cccnc1,14.8 µM (active),–,–,–,0.66 (inactive),0.473,0.355,inactive,23.5 µM (active),–,–,–
CS(=O)(=O)Nc1ccc([N+](=O)[O-])cc1Oc1ccccc1,inactive,–,–,inactive,1.34 (inactive),1.22,1.35,16.6 µM (active),inactive,–,–,–
CC(C)NCC(O)COc1ccc(CCOCC2CC2)cc1 (configuration not stated),–,inactive,–,inactive,1.3 (inactive),0.99,1.01,inactive,inactive,inactive,–,–
